Holding throughout (assay): NCI-60 one-dose screen, 48 h (100 = growth as untreated, 0 = no growth, -100 = all killed)
Conditions in all cases: 10 µM unless noted

For experiment [1], the system named is NCI-H23 lung.
For experiment [2], the system named is NCI-H226 lung.
For experiment [3], the system named is NCI-H322M lung.
Experiment [4] relates to HOP-62 NSCLC.
Experiment [5] deals with NCI-H460 lung.
Experiment [6] has as its system HOP-92 NSCLC.
Experiment [7] relates to NCI-H522 lung.
The test system of experiment [8] is A549/ATCC NSCLC.
The subject of experiment [9] is 786-0 renal.
The test system of experiment [10] is COLO 205 colon.

Molecules are shown by their SMILES. About 83,000 compounds went through this panel and 20% of them were active in at least one assay; those are over-represented in the sample as a whole.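 How to read the values: 0–100, growth inhibition (40 = 60% inhibited); 0, no net growth; -100 to 0, cell death (-40 = 40% of starting cells died; -100 = all dead).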 A number with no mark means an inactive call. The source made the active and inactive calls. Rule for the calls: active = growth percent below 10; inactive = the rest.

Consider `CC(=O)O[C@H]1[C@H](CC#CC#CC[C@@H]2C[C@]3(C)[C@H]4CC=C5[C@H]6[C@@H](C)[C@H](C)CC[C@]6(C(=O)NCCN(CCN)CCN)CC[C@@]5(C)[C@]4(C)CC[C@H]3C(C)(C)[C@H]2OC(C)=O)C[C@]2(C)[C@H]3CC=C4[C@H]5[C@@H](C)[C@H](C)CC[C@]5(C(=O)NCCN(CCN)CCN)CC[C@@]4(C)[C@]3(C)CC[C@H]2C1(C)C`, for which the growth in [1] was 11.9%; in [2], 69.5%; in experiment [3], 63.3%; in [4] it was 87.1%; in experiment [5] it was 80.5%; in [6], 48.6%. Moreover, the growth in experiment [7] was 15.2%; in experiment [8] it was 43%; in experiment [9], 82.8%; in [10], 78%.

For `COc1ccc(OC)c(Nc2nc(-c3c(C)nc4sccn34)cs2)c1`, the growth in experiment [1] is 69.7%; in experiment [2], 65.7%; in experiment [3], 93.7%; in experiment [4] it was 75.7%; in [5], 62.4%; in [6], 97.6%. Besides, the growth in experiment [7] was 78.6%; in [8], 74.6%; in experiment [9] it was 101%; in experiment [10], 100%.

Consider `C=CCn1c(SCC(=O)Nc2ccc(/C(C)=N\O)cc2)nnc1-c1cc(-c2ccccc2)nc2ccccc12`, for which the growth is 38.9% in experiment [1]; 65.4% in [2]; 69.2% in [3]; 67.9% in [4]; 52.1% in experiment [5]; 99.5% in [6]. Further, the growth in experiment [7] was 41.6%; in experiment [8] it was 43.9%; in [9], 45.2%; in experiment [10], 64.2%.

As to `CSC1=NC(=Nc2c(C)cccc2C)C2(CCC(C(C)(C)C)CC2)N1c1ccc(Cl)cc1` (stereo not given), the growth in experiment [1] was 48.6%; in experiment [2], 48.6%; in [3], 64.8%; in experiment [4] it was 42%; in experiment [5], 16%; in [6], 62.7%. The growth in experiment [7] is 48.2%; in [8] it was 30.5%; in experiment [9] it was 51.1%; in experiment [10] it was 40.8%.

`CCOc1c(C#N)c2c(N)ncnc2n1C1OC(CO)C(O)C1O` (stereo not given): the growth in experiment [1] is 50.6%; in experiment [2] it was 71.8%; in [3], 76.6%; in experiment [4], 76.6%; in [5], 0.566% (active); in experiment [6] it was 50.1%. Also, the growth in experiment [7] was -22.4% (active); in [8], 8.54% (active); in [9] it was 76.1%; in [10], 8.97% (active).

Regarding `COC1CC(N)C2OC(c3ccccc3)OCC2O1` (stereo not given), the growth in experiment [1] is 103%; in experiment [2] it was 104%; in [3] it was 107%; in [4], 114%; in [5], 103%; in experiment [6] it was 136%. Also, the growth was 98.7% in experiment [7], 97.9% in experiment [8], 103% in [9] and 113% in experiment [10].

`COc1ccc(C2=NN(C=O)C(c3ccc(OS(=O)(=O)c4ccc(C)cc4)c(OC)c3)C2)cc1` (stereo not given): the growth is 37.8% in experiment [1]; 67.4% in [2]; 99.9% in experiment [3]; 61.3% in experiment [4]; 62.8% in experiment [5]; 32.8% in [6]. Further, the growth in [7] is 21.3%; in [8], 42.6%; in experiment [9] it was 78.1%; in [10], 63.3%.

`Cn1c(=O)c2c3c(oc2c2ccccc21)C(=O)c1ccccc1C3=O`: the growth in [1] is 78.3%; in [2], 73.2%; in [3], 96.2%; in experiment [4] it was 81.8%; in experiment [5] it was 78.5%; in experiment [6] it was 101%. Moreover, the growth was 50.6% in experiment [7], 81.7% in [8], 107% in experiment [9] and 74.5% in [10].

Regarding `Brc1cccc(-n2ncc3c(Nc4ccc(-c5nnc(-c6ccccc6)o5)cc4)ncnc32)c1`, the growth in experiment [1] is 94.5%; in experiment [2], 90.2%; in experiment [3], 104%; in experiment [4], 89.6%; in experiment [5], 109%; in [6], 104%. In addition, the growth is 98.3% in experiment [7], 109% in [8], 104% in experiment [9] and 107% in experiment [10].

Consider `COCCOCCOCc1n(Cc2ccc3ccccc3n2)c2ccccc2[n+]1Cc1ccc2ccccc2c1`, for which the growth in [1] was 1.03% (active); in [2], 28.1%; in experiment [3], 26.8%; in [4], 11.7%; in experiment [5], 7.94% (active); in experiment [6], -18.2% (active). Moreover, the growth in experiment [7] was 0.793% (active); in experiment [8], 22.5%; in [9] it was 21.2%; in experiment [10], -73.3% (active).

Consider `COc1cc(C2CC(c3cccc(Nc4ccnc5cc(Cl)ccc45)c3)=NN2c2ccccc2)cc(OC)c1OC` (stereo not given), for which the growth was 79.5% in experiment [1]; 82.1% in [2]; 87% in experiment [3]; 82.3% in experiment [4]; 71.1% in experiment [5]; 33.3% in experiment [6]. Besides, the growth in experiment [7] is 53.8%; in experiment [8], 76.2%; in experiment [9], 88%; in [10] it was 92.2%.

For the molecule `Cc1[nH]nc2ccc3nc(-c4ccc5[nH]ncc5c4)c4c(c3c12)CCCC4`, the growth in experiment [1] was 31.1%; in [2], 16.2%; in experiment [3], 36.9%; in [4], 18.5%; in [5], 19.3%; in [6] it was 2.41% (active). Further, the growth in experiment [7] is 0.13% (active); in experiment [8], 12.6%; in [9] it was 34.4%; in experiment [10] it was 8.58% (active).

In the case of `CC1(C)C(N(O)C(=O)Nc2ccc(Cl)cc2)N(c2ccc(Cl)cc2)C(=O)N1CC(=O)N/N=C/C=C/c1ccc([N+](=O)[O-])o1` (stereo not given), the growth in [1] is 3.01% (active); in [2], 25.8%; in [3] it was 49%; in [4] it was 36.8%; in experiment [5], -13.1% (active); in [6], -30.9% (active). The growth is -88.5% (active) in experiment [7], 6.98% (active) in experiment [8], -48.9% (active) in [9] and -81.3% (active) in [10].

Consider `Nc1nc2ccc([C@@H]3Nc4ccc5[nH]ncc5c4[C@H]4[C@H]5CCC(C5)[C@H]43)cc2s1`, for which the growth in [1] was 23.2%; in experiment [2] it was 24.2%; in experiment [3], -13% (active); in experiment [4], 12.2%; in [5], -26.8% (active); in [6] it was 74.7%. In addition, the growth was -65.7% (active) in [7], 25.8% in experiment [8], 43.9% in experiment [9] and 6.12% (active) in experiment [10].

For the origin of these results see PubChem BioAssay (NCI).
